Most compounds without a hit are left out; they make up all but 4% or so of the library.
Jurkat NFkB inh: inhibitors of the PMA/ionomycin-induced NF-kB reporter in Jurkat cells. actives 0.53% (n = 330,000). inhibition, % at 4 µM. PMA/ionomycin-induced NF-kB luciferase reporter, luminescence. AID 435003; in the data active = inhibition above about 50%
Gli-Sufu block: blocks Gli-Sufu signaling in a luciferase reporter. actives 0.74% (n = 340,000). inhibition, % at 5 µM. AID 588413. Sufu-KO-LIGHT fibroblasts, Gli luciferase reporter luminescence;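 active = inhibition above about 55%, limit read from the data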;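 note: 0% = DMSO-treated cells and 100% = wells with medium but no cells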
697 NFkB inh: inhibitors of the PMA/ionomycin-induced NF-kB reporter in 697 B cells. inhibition, % at 4 µM. 697 B-cell NF-kB luciferase reporter, 16 h. actives 0.33% (n = 330,000); in the data active = inhibition above about 35%
Mdm2-MdmX inh: inhibitors of human Mdm2/MdmX interaction; O15151+Q00987; SaOS-2 split-luciferase Mdm2/MdmX complementation, luminescence; inhibition, % at 8 µM; actives 3% (n = 330,000);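 active = inhibition of at least 50% at 8 µM in the primary screen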
Target sequence (O15151 whole entry, looked up): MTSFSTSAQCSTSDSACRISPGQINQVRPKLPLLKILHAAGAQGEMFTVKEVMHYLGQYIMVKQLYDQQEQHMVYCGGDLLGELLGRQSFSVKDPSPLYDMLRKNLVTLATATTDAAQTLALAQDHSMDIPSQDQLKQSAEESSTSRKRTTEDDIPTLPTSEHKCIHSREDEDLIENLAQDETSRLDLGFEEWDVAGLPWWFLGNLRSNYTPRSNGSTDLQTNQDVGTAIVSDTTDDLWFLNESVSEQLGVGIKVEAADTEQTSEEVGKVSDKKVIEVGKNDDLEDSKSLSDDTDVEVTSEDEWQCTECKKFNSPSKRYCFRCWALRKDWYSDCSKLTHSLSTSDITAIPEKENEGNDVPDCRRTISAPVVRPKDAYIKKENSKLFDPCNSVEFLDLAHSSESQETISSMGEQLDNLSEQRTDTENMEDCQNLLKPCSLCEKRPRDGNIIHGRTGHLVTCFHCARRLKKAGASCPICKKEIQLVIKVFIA
Target sequence (Q00987 whole entry, looked up): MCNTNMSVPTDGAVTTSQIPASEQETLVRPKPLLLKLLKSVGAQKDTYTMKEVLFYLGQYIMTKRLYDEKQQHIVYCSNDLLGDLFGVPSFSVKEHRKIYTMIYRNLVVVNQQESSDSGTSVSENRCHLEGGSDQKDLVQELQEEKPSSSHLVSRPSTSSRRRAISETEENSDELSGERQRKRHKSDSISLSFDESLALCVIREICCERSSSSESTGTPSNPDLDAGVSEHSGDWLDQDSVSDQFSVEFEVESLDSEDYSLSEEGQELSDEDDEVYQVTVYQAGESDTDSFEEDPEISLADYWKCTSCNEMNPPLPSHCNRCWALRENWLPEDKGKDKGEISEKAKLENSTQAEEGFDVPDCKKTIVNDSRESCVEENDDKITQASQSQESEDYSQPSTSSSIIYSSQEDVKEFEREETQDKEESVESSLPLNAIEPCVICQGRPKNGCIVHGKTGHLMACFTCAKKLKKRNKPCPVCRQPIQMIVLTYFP
Beta apoptosis: blocks beta cell apoptosis; protection from apoptosis, % (concentration not given with the values); actives 0.8% (n = 300,000); INS-1E cytokine-induced death, ATP luminescence, 48 h; percent of positive-control rescue, neutral wells zero;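 active = Every replicate reaches about 75%, or at least half do and their mean reaches it too, limit read from the data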;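 note: 0% = cytokine-treated negative control wells and 100% = positive control rescue; higher means more ATP so stronger rescue from cytokine killing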
Gli-Sufu confirm: confirmation of Gli-SUFU pathway antagonists | shares compounds with Gli-Sufu block | Sufu-KO-LIGHT cells, Gli luciferase reporter, luminescence | inhibition, % at 5 µM | actives 40% (n = 2,500);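 active = mean inhibition at 5 µM reaching about 45%, limit read from the data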;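 note: plate controls were DMSO-treated cells for no effect and wells lacking cells for full effect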
SufuKO cytotox: counter-screen for Gli-SUFU antagonists: cytotoxicity; shares compounds with Gli-Sufu block; cytotoxicity, % at 5 µM; actives 32% (n = 2,500); Sufu-KO-LIGHT cells cytotoxicity, ATP luminescence; AID 651994;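 active = mean cytotoxicity at 5 µM above about 25%, limit read from the data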;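 note: cells exposed to compound overnight for roughly 16 to 18 hours; plate controls were DMSO wells with cells for no effect and medium without cells for full effect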
Wnt3a counter: Wnt3a reporter inhibition counter-screen; shares compounds with Gli-Sufu block; inhibition, % at 6.25 µM; actives 20% (n = 2,500); Wnt-LIGHT cells, Wnt3a-driven luciferase reporter, luminescence; AID 651995;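 active = mean inhibition above about 25%, limit read from the data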
* hit, by the source's call; · = not tested or not shown.

SMILES | Jurkat NFkB inh | Gli-Sufu block | 697 NFkB inh | Mdm2-MdmX inh | Beta apoptosis | Gli-Sufu confirm | SufuKO cytotox | Wnt3a counter
COc1ccc(CNc2ncnc3c2[nH]c2ccccc23)cc1 | 31 | 53 | 4 | 15 | 43 | 64* | 16 | 24
CC(=O)N1CCc2c(sc(NC(=O)C3CC3)c2-c2nc3ccccc3s2)C1 | -19 | 5 | -15 | 20 | 22 | · | · | ·
COc1ccc(N2CC(O)(c3ccc(OC(F)F)cc3)[N+]3=C2CCCC3)cc1 (centres undefined) | -15 | 13 | -37 | -4 | -2 | · | · | ·
Cc1cc(C(=O)COC(=O)c2ccc[nH]c2=O)c(C)n1-c1ccccc1F | -49 | -63 | -55 | -17 | 3 | · | · | ·
CCC(=O)N/N=C/c1ccc(-c2ccc([N+](=O)[O-])cc2)o1 | -7 | -5 | 6 | 4 | · | · | · | ·
N#Cc1cc2nc(O)c(O)nc2cc1[N+](=O)[O-] | 3 | -12 | -16 | -3 | -2 | · | · | ·
Cc1nnc(NCc2ccncc2)c2ccccc12 | 5 | 51 | 2 | 22 | 0 | 22 | 19 | -5
COc1cccc(Cn2nc3c4cc(F)ccc4n(Cc4ccc(F)cc4)cc-3c2=O)c1 | -7 | 21 | -1 | 15 | · | · | · | ·
Cn1c(=O)c2c(nc(SCC(=O)NCc3ccc4c(c3)OCO4)n2Cc2ccc(Cl)cc2)n(C)c1=O | -18 | 62* | -3 | 28 | 5 | 27 | -7 | -25
CCC(=O)Nc1nonc1-c1nc2ccccc2n1N(C(=O)CC)C(=O)CC | -4 | -1 | 26 | 26 | 2 | · | · | ·
Cc1ccc(S(=O)(=O)NCCOc2nc(N(C)C)nc(N3CCOCC3)n2)cc1 | -14 | 95* | 1 | 12 | 2 | 13 | 11 | -13
Cc1c(O)nc(SCC(=O)Nc2nccs2)n(-c2ccccc2F)c1=O | -6 | -1 | 14 | 12 | -4 | · | · | ·
O=C(NCc1ccncc1)c1cccc(S(=O)(=O)N2CCc3ccccc32)c1 | · | 14 | · | · | 24 | · | · | ·
O=C(NCC1CCCO1)c1ccc(COc2ccccc2)cc1 (centres undefined) | -19 | -12 | -4 | 27 | 8 | · | · | ·
Cc1ccccc1CS(=O)(=O)Cc1ccc(C(=O)NCc2ccco2)o1 | -6 | 51 | -5 | 13 | 0 | 12 | 5 | -24
COCCNC(=O)CCn1nc(-c2ccc(Cl)cc2)c2ccccc2c1=O | 4 | 50 | 9 | 24 | -6 | 6 | 1 | -1
Cc1ccc(S(=O)(=O)N(CC(=O)NCC2CCCO2)Cc2ccc(F)cc2)cc1 (centres undefined) | -9 | -10 | 2 | 0 | -5 | · | · | ·
COc1cc(OC)cc(-c2cc3nc(C)c(CCC(=O)O)c(C)n3n2)c1 | · | 61* | · | · | · | 64* | 2 | 90*
Cc1ccccc1CNC(=O)CCNS(=O)(=O)c1ccc(OC(F)(F)F)cc1 | -1 | 94* | 8 | 15 | -10 | 12 | 23 | -26
Cn1nc(C(=O)Nc2ccccc2)c2c1-c1ccccc1S(=O)(=O)C2 | 4 | -5 | 23 | 17 | 4 | · | · | ·
Cc1ccc(C[n+]2cccc(-c3ccccc3)c2)c(C)c1 | 19 | 84* | 28 | 4 | 97* | 84* | 21 | 56*
CC1CN(c2ccc(C(=O)c3ccccc3C(=O)O)cc2[N+](=O)[O-])CC(C)O1 (centres undefined) | 3 | 5 | 4 | 17 | 8 | · | · | ·
O=C(CC(c1ccccc1)c1cc(Br)ccc1O)NCCCN1CCOCC1 (centres undefined) | -3 | 52 | -11 | 3 | -1 | 19 | 3 | -30
CC(C)N1CC(C(=O)Nc2ccc(Cl)c([N+](=O)[O-])c2)CC1=O (centres undefined) | 5 | 4 | 2 | 16 | 2 | · | · | ·
CC(=O)N1CCc2c(sc(NC(=O)Cc3ccc(C)cc3C)c2C#N)C1 | -6 | 32 | -13 | 10 | 5 | · | · | ·
SMILES | Jurkat NFkB inh | Gli-Sufu block | 697 NFkB inh | Mdm2-MdmX inh | Beta apoptosis | Gli-Sufu confirm | SufuKO cytotox | Wnt3a counter
CCCOc1nc2c(c(=O)n(C)c(=O)n2C)n1Cc1cccc2ccccc12 | 18 | 57* | -70 | 24 | 103* | 58* | 40* | 9
O=C(c1ccccc1)N1CCN(CC#Cc2ccccc2)CC1 | -18 | 99* | -39 | -2 | -4 | -6 | 16 | -38
CCN(Cc1ccccc1)Cc1ccc(OCc2ccccc2)cc1 | -23 | 59* | 0 | 5 | 4 | 2 | 20 | -17
CCCCN1CCc2c(c3ccccc3n2Cc2ccccc2)C1 | 12 | 60* | 1 | 14 | 26 | 35 | 1 | -31
Cc1ccc2c(c1)N(CC(=O)NCCCN1CC(C)CC(C)C1)C(=O)c1cccnc1O2 (centres undefined) | -9 | 1 | 8 | 20 | 0 | · | · | ·
O=C(CN1CCOc2ccccc21)N1CCN(c2cccc(Cl)c2)CC1 | 2 | 61* | 2 | 7 | -7 | 20 | 10 | -17
CN(Cc1ccccc1)C(=O)c1cc2cc(F)ccc2[nH]1 | -14 | -5 | 7 | 32 | -6 | · | · | ·
Cc1c(CC(=O)NCCCC(=O)O)c(=O)oc2cc3oc4c(c3cc12)CCCC4 | -7 | -2 | -13 | 12 | -6 | · | · | ·
COc1ccc(N2CCN(C(=O)c3ccc(Cn4nc(C)c([N+](=O)[O-])c4C)o3)CC2)cc1 | 0 | 90* | -8 | 1 | · | 11 | 27* | -41
CCOC(=O)c1[nH]c2ccccc2c1NC(=O)CC(C)C | -17 | 54 | -11 | 8 | -2 | 23 | 9 | -19
CC(=O)Nc1cc2cc(NS(=O)(=O)c3ccc(C)cc3)ccc2oc1=O | 10 | 3 | 20 | 40 | 1 | · | · | ·
Cc1[nH]c2ccccc2c1/C=N/n1cnnc1 | -19 | -8 | 7 | 13 | -1 | · | · | ·
C/C(=N\NC(=O)c1ccccc1O)c1c(O)cc(C)oc1=O | -6 | 58* | -26 | -14 | 1 | 4 | -2 | -40
CC(COc1ccccc1)OC(=O)Nc1ccccc1 (centres undefined) | · | -16 | · | · | · | · | · | ·
O=C(Cc1cccs1)Nc1ccc2c(c1)C(=O)OC2 | -7 | 99* | 16 | 0 | 8 | 15 | 5 | 2
